Test results taken from PubChem BioAssay (NCATS).
Inconclusive results are not listed. Calls of active or inactive are those of the source. Calls come from the whole dose curve; as a rule, active = well fitted cell-killing curve with a large enough effect; inconclusive = small, poorly fitted or top-dose-only effect, or effect the other way; inactive = flat fitted curve, though single readings scatter. Where a SMILES comes first, the peptide text is derived from it. [ ]: non-standard residue; d: D form. PhLac = O=C(O)[CH](O)Cc1ccccc1; NMeV = CN[CH](C(=O)O)C(C)C; 2Abz = Nc1ccccc1C(=O)O

What was measured:
Assay in all cases: Primary qHTS to identify gynecologic anti-cancer compounds using libraries of approved drugs and bioactive compounds (AID 1345084); note: nearly all actives have a fitted effect of over 55% in size
Conditions in all cases: Gynecologic cancer cell panel viability, ATPlite luminescence, 48 h; series mostly up to 57.5 µM
OV90 = tested on: OV90
Summary of the method: (§1)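 ATP-based viability (ATPlite), 1,000 cells/well, 16 h pre-incubation, 48 h compound at 37 C, 5% CO2, 15 min RT before read.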

PA-1 = tested on: PA-1
Summary of the method: as §1

SKOV3 = tested on: SKOV3
Summary of the method: as §1

Tov-21-G = tested on: Tov-21-G
Summary of the method: as §1

Tov112D = tested on: Tov112D
Summary of the method: as §1
% is set by controls: 0 for no effect and ±100 for the full control effect.

CC(C)C(C(=O)N1CCCC1C(=O)O)N(C)C(=O)C(O)Cc1ccccc1 (stereo not given) (H-[PhLac]-[NMeV]-Pro-OH; configuration not given here)
inactive: Potency (OV90) | Potency (PA-1) | Potency (SKOV3) | Potency (Tov-21-G) | Potency (Tov112D)

COc1cc(C2Oc3c(O)cc(CCCO)cc3C2CO)ccc1O[C@H]1O[C@H](C)[C@@H](O)[C@H](O)[C@@H]1O (stereo not given in full)
inactive: Potency (OV90) | Potency (PA-1) | Potency (SKOV3) | Potency (Tov-21-G) | Potency (Tov112D)

CC1=C(C)C(=O)OC(C(C)(O)C2CCC3C4CC=C5CC(OC6OC(COC7OC(CO)C(O)C(O)C7O)C(O)C(O)C6O)CC(O)C5(C)C4CCC32C)C1 (stereo not given)
inactive: Potency (OV90) | Potency (PA-1) | Potency (SKOV3) | Potency (Tov-21-G) | Potency (Tov112D)

CC(C)(O)CNc1nc(Nc2ccnc(C(F)(F)F)c2)nc(-c2cccc(C(F)(F)F)n2)n1
inactive: Potency (OV90) | Potency (PA-1) | Potency (SKOV3) | Potency (Tov-21-G) | Potency (Tov112D)

CC1(C)O[C@@]2(C)CC[C@@H]1C[C@@H]2OC1OC(CO)C(O)C(O)C1O (stereo not given in full)
inactive: Potency (OV90) | Potency (PA-1) | Potency (SKOV3) | Potency (Tov-21-G) | Potency (Tov112D)

CC(CCC1(O)OC2CC3C4CCC5CC(O[C@@H]6O[C@H](CO)[C@@H](O)[C@H](O)[C@H]6O[C@@H]6OC[C@@H](O)[C@H](O)[C@H]6O)C(O)CC5(C)C4CCC3(C)C2C1C)CO[C@@H]1O[C@H](CO)[C@@H](O)[C@H](O)[C@H]1O (stereo not given in full)
inactive: activity change, negative = cytotoxicity (OV90) -1.54% [at 11.6 µM] | activity change, negative = cytotoxicity (PA-1) 17.2% [at 11.6 µM] | activity change, negative = cytotoxicity (SKOV3) 0% [at 11.6 µM] | activity change, negative = cytotoxicity (Tov-21-G) 0.148% [at 11.6 µM] | activity change, negative = cytotoxicity (Tov112D) 1.16% [at 11.6 µM]

COC(=O)C12C(=O)C(C)=C(O)C1(C)C(C)=CC1C34CCC(OC3=O)C(C)(C)C4CCC12C (stereo not given)
inactive: Potency (OV90) | Potency (PA-1) | Potency (SKOV3) | Potency (Tov-21-G) | Potency (Tov112D)

CC1=C2C(=O)C=C(CO)[C@@H]2[C@H]2OC(=O)[C@H](C)[C@@H]2[C@@H](O)C1
inactive: Potency (OV90) | Potency (PA-1) | Potency (SKOV3) | Potency (Tov-21-G) | Potency (Tov112D)

CC1(CO)CC[C@]2(C(=O)O[C@@H]3O[C@H](CO)[C@@H](O)[C@H](O)[C@H]3O)CC[C@]3(C)C(=CCC4[C@@]5(C)CC[C@H](O[C@@H]6O[C@H](C(=O)O)[C@@H](O)[C@H](O)[C@H]6O)C(C)(C)C5CC[C@]43C)C2C1 (stereo not given in full)
inactive: activity change, negative = cytotoxicity (OV90) 2.36% [at 11.6 µM] | activity change, negative = cytotoxicity (PA-1) 28.3% [at 11.6 µM] | activity change, negative = cytotoxicity (SKOV3) 13% [at 11.6 µM] | activity change, negative = cytotoxicity (Tov-21-G) 6.77% [at 11.6 µM] | activity change, negative = cytotoxicity (Tov112D) 9.6% [at 11.6 µM]

CC(=O)O[C@@]1(C)C[C@@H](O)[C@]2(O)C=CO[C@@H](O[C@@H]3O[C@H](CO)[C@@H](O)[C@H](O)[C@H]3O)[C@@H]21
inactive: Potency (OV90) | Potency (PA-1) | Potency (SKOV3) | Potency (Tov-21-G) | Potency (Tov112D)

C[C@@H]1O[C@@H](O[C@@H]2[C@@H](O)[C@@H](O)[C@H](O[C@@H]3[C@@H](O)[C@@H](O[C@]4(CO)O[C@H](CO)[C@@H](O)[C@@H]4OC(=O)/C=C/c4ccc(O)cc4)O[C@H](CO)[C@H]3OC(=O)/C=C/c3ccc(O)cc3)O[C@H]2C)[C@H](O)[C@H](O)[C@H]1O
inactive: activity change, negative = cytotoxicity (OV90) 7.74% [at 11.6 µM] | activity change, negative = cytotoxicity (PA-1) -5.64% [at 11.6 µM] | activity change, negative = cytotoxicity (SKOV3) -21.8% [at 11.6 µM] | activity change, negative = cytotoxicity (Tov-21-G) -2.88% [at 11.6 µM] | activity change, negative = cytotoxicity (Tov112D) -1.04% [at 11.6 µM]

CNC(=O)Nc1ccc(OC)c(NC(=O)NC(=O)c2cc(F)c(F)cc2Cl)c1
inactive: Potency (OV90) | Potency (PA-1) | Potency (SKOV3) | Potency (Tov-21-G) | Potency (Tov112D)

CC(C#N)C(C)O[C@@H]1O[C@H](CO)[C@@H](O)[C@H](O)[C@H]1O (stereo not given in full)
inactive: Potency (OV90) | Potency (PA-1) | Potency (SKOV3) | Potency (Tov-21-G) | Potency (Tov112D)

C/C(=C\CO)CC/C=C(\C)C(=O)O[C@H]1[C@H](OC2OC=C(C(=O)O)C3CCC(C)(O)C23)O[C@H](CO)[C@@H](O)[C@@H]1O (stereo not given in full)
inactive: Potency (OV90) | Potency (PA-1) | Potency (SKOV3) | Potency (Tov-21-G) | Potency (Tov112D)

COc1c(C(CC(C)C)OC(C)=O)ccc(Oc2c(O)cc(C)cc2/C=C/C(C)=O)c1C(=O)O (stereo not given)
inactive: Potency (OV90) | Potency (PA-1) | Potency (SKOV3) | Potency (Tov-21-G) | Potency (Tov112D)

O=S(=O)(Nc1ccc(C(O)(C(F)(F)F)C(F)(F)F)cc1)c1cccs1
inactive: Potency (OV90) | Potency (PA-1) | Potency (SKOV3) | Potency (Tov-21-G) | Potency (Tov112D)

CCOc1nc2cccc(C(=O)O)c2n1Cc1ccc(-c2ccccc2-c2noc(=O)[nH]2)cc1
inactive: Potency (OV90) | Potency (PA-1) | Potency (SKOV3) | Potency (Tov-21-G) | Potency (Tov112D)

CC(C)c1cc2c(c(O)c1O[C@@H]1O[C@H](CO)[C@@H](O)[C@H](O)[C@H]1O)CC1(O)CCC(O)C(C)(C)C1CC2 (stereo not given in full)
inactive: Potency (OV90) | Potency (PA-1) | Potency (SKOV3) | Potency (Tov-21-G) | Potency (Tov112D)

COc1cc(CCc2ccccc2)c(C(=O)O)c2c1CC(C(C)(C)O)O2 (stereo not given)
inactive: Potency (OV90) | Potency (PA-1) | Potency (SKOV3) | Potency (Tov-21-G) | Potency (Tov112D)

COCCCNCC1COc2ccccc2O1 (stereo not given)
inactive: Potency (OV90) | Potency (PA-1) | Potency (SKOV3) | Potency (Tov-21-G) | Potency (Tov112D)

COc1ccc2c(c1)O[C@H](O[C@@H]1O[C@H](CO)[C@@H](O)[C@H](O)[C@H]1O)C(=O)N2
inactive: Potency (OV90) | Potency (PA-1) | Potency (SKOV3) | Potency (Tov-21-G) | Potency (Tov112D)

CC(C)CC(=O)n1cc(C(N)=O)c(=O)cc1C(O)c1ccccc1 (stereo not given)
inactive: Potency (OV90) | Potency (PA-1) | Potency (SKOV3) | Potency (Tov-21-G) | Potency (Tov112D)

CCC(C)C1NC(=O)C2CCCN2C(=O)C(C(C)C)NC(=O)c2ccccc2NC(=O)C(Cc2ccc(O)cc2)NC(=O)C(C)NC(=O)C(C(C)O)NC1=O (stereo not given) (cyclo([2Abz]VPITAY); configuration not given here)
inactive: Potency (OV90) | Potency (PA-1) | Potency (SKOV3) | Potency (Tov-21-G) | Potency (Tov112D)

C/C=C/C1=CC2=CC(=O)C(C)(O)C(OC(=O)c3c(C)cc(O)cc3O)C2CO1 (stereo not given)
inactive: Potency (OV90) | Potency (PA-1) | Potency (SKOV3) | Potency (Tov-21-G) | Potency (Tov112D)

Cc1ncc([N+](=O)[O-])n1CC(O)CN1CCOCC1 (stereo not given)
inactive: Potency (OV90) | Potency (PA-1) | Potency (SKOV3) | Potency (Tov-21-G) | Potency (Tov112D)

C=CC1(C)C=C2C(O)CC3C(C)(C(=O)O)CCCC3(C)C2CC1 (stereo not given)
inactive: Potency (OV90) | Potency (PA-1) | Potency (SKOV3) | Potency (Tov-21-G) | Potency (Tov112D)

CCOC(=O)c1c(C)nn(-c2cccc([N+](=O)[O-])c2)c1C
inactive: Potency (OV90) | Potency (PA-1) | Potency (SKOV3) | Potency (Tov-21-G) | Potency (Tov112D)

Cc1nn(C)c(COc2ccc(N3CCN(S(=O)(=O)N(C)C)CC3)cc2)c1-c1cccc2c(CCCOc3cccc4ccccc34)c(C(=O)O)n(CCN3CCOCC3)c12
inactive: Potency (OV90) | Potency (PA-1) | Potency (SKOV3) | Potency (Tov-21-G) | Potency (Tov112D)

OC[C@H]1O[C@@H](Oc2ccc(O)c3cccc(O)c23)[C@H](O)[C@@H](O)[C@@H]1O
inactive: Potency (OV90) | Potency (PA-1) | Potency (SKOV3) | Potency (Tov-21-G) | Potency (Tov112D)

O=C1NC(Cc2ccc(O)cc2)C(=O)N2CCCC12 (stereo not given)
inactive: Potency (OV90) | Potency (PA-1) | Potency (SKOV3) | Potency (Tov-21-G) | Potency (Tov112D)

CC(C)C(C#N)O[C@@H]1O[C@H](CO[C@@H]2OC[C@](O)(CO)[C@H]2O)[C@@H](O)[C@H](O)[C@H]1O (stereo not given in full)
inactive: Potency (OV90) | Potency (PA-1) | Potency (SKOV3) | Potency (Tov-21-G) | Potency (Tov112D)

C[C@@H]1CC[C@]2(C)C3(C)CC[C@@]2(OC3=O)[C@@]12C[C@H](c1ccoc1)OC2=O
inactive: Potency (OV90) | Potency (PA-1) | Potency (SKOV3) | Potency (Tov-21-G) | Potency (Tov112D)

COC(=O)CC1(O)C(=O)Nc2ccccc21 (stereo not given)
inactive: Potency (OV90) | Potency (PA-1) | Potency (SKOV3) | Potency (Tov-21-G) | Potency (Tov112D)

Oc1ccc([C@H]2COc3cc(O)ccc3C2)cc1
inactive: Potency (OV90) | Potency (PA-1) | Potency (SKOV3) | Potency (Tov-21-G) | Potency (Tov112D)

CC(CCC1C(C(=O)O)=CC(=O)CC1(C)C)O[C@@H]1O[C@H](CO)[C@@H](O)[C@H](O)[C@H]1O (stereo not given in full)
inactive: Potency (OV90) | Potency (PA-1) | Potency (SKOV3) | Potency (Tov-21-G) | Potency (Tov112D)

C/C=C(\C)C(=O)OC[C@H]1O[C@H](O[C@H]2O[C@H](CO)[C@@H](OC(=O)/C(C)=C/C)[C@H](O)[C@H]2O[C@@H]2O[C@H](CO)[C@@H](O)[C@H](O)[C@H]2O)[C@H](O[C@@H]2O[C@H](CO)[C@@H](O)[C@H](O)[C@H]2O)[C@@H](O)[C@@H]1O
inactive: activity change, negative = cytotoxicity (OV90) 8.14% [at 11.6 µM] | activity change, negative = cytotoxicity (PA-1) 33.8% [at 11.6 µM] | activity change, negative = cytotoxicity (SKOV3) 3.25% [at 11.6 µM] | activity change, negative = cytotoxicity (Tov-21-G) 22.3% [at 11.6 µM] | activity change, negative = cytotoxicity (Tov112D) 9.9% [at 11.6 µM]
